# TDP1 cell CPT = qHTS for Inhibitors of human tyrosyl-DNA phosphodiesterase 1 (TDP1): qHTS in cells in presence of CPT; chicken DT40 Tdp1-/-;hTDP1 cells + 20 nM CPT, ATP luminescence, 48 h; Potency, µM (series often up to 46.2 µM), for inactives: top-dose activity change, negative = growth inhibition, usual class: inhibitors; 420,000 compounds, 12% hits; AID 686979, 2013; also: potency is read from the fitted curve at half-maximal effect; nearly all actives have a fitted effect of over 55% in size
#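 Chicken DT40 Tdp1-/- cells stably complemented with human TDP1 were seeded at 400 cells/well in medium containing 20 nM camptothecin, exposed to pin-transferred compounds, and grown at 37 °C for at least 48 hr. Viability was read as ATP luminescence.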
# HT1080 IDH1KD tx = qHTS for induction of synthetic lethality in tumor cells producing 2HG: qHTS for the HT-1080-IDH1KD cell line; 360,000 compounds, 2% hits; Potency, µM (top dose mostly 46.1 µM), for inactives: at the highest dose activity, negative = toxicity, usual class: cytotoxic; HT-1080 IDH1 knockdown viability, ATP luminescence, 48 h; AID 686971, 2013;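 also: potency is read from the fitted curve at half-maximal effect; 0% = DMSO wells and -100% = cell-free medium wells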
#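 CellTiter-Glo luminescence after 48 h compound exposure at 37 degrees C of IDH1-knockdown HT-1080 cells in 5% FBS RPMI. %Activity scaled between DMSO wells and cell-free media wells, with curves fitted and assigned curve classes.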
# DT40 TDP1 no CPT = qHTS for Inhibitors of human tyrosyl-DNA phosphodiesterase 1 (TDP1): qHTS in cells in absence of CPT; DT40 Tdp1-/- hTDP1 cells, no CPT, ATP luminescence, 48 h; Potency, µM (highest dose often 46.2 µM), for inactives: top-dose activity change, negative = growth inhibition, usual class: inhibitors; 420,000 compounds, 15% hits; AID 686978, 2013; also: potency is read from the fitted curve at half-maximal effect; nearly all actives have a fitted effect of over 55% in size
#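 No-CPT arm: Tdp1-/-;hTDP1 DT40 cells (400/well) plus compounds, incubated ≥48 hr at 37 °C. Readout CellTiter-Glo luminescence.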
# HT1080-NT tox = qHTS for induction of synthetic lethality in tumor cells producing 2HG: qHTS for the HT-1080-NT fibrosarcoma cell line; HT-1080-NT fibrosarcoma viability, CellTiter-Glo ATP luminescence, 48 h; Potency, µM (titrated, usually from 46.1 µM), for the others: at the highest dose activity, negative = less viability, most hits filed as cytotoxic; 360,000 compounds, 1.6% hits;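 also: NT is the 2HG producing partner of a matched IDH1 knockdown line; potency is read from the fitted curve at half-maximal effect; 0% = DMSO-treated cells and -100% = media-only wells without cells; nearly all actives have a fitted effect of over 55% in size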
#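 Luminescent CellTiter-Glo readout after 48 hours of compound exposure at 37 degrees C defined viability of HT-1080-NT cells. Activity was normalized to DMSO wells and cell-free media wells; concentration-response curves were fitted and assigned curve classes.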
# IL1B secr inh = qHTS for Inhibitors of Inflammasome Signaling: IL-1-beta AlphaLISA Primary Screen; THP-1 LPS/ATP IL-1B secretion, AlphaLISA, 16 h; active compounds read low; activity change, % at 57.5 µM; 360,000 compounds, 4.7% hits; AID 743279, 2014; in the data active = activity change below about -50%; inconclusive = mostly about -30% to -49%
#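 THP-1 cells pretreated 1 hr with compounds (up to 57.5 uM final), then stimulated with LPS (250 ng/mL final) plus ATP (1.25 mM final); secreted IL-1B measured by AlphaLISA after 16 hr, decreased signal indicating inhibition.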
# 12-LOX inh = Primary qHTS assay for inhibitors of human arachidonate 12S-lipoxygenase (ALOX12): Round 2; AID 1671190, 2021; purified 12hLO, xylenol orange hydroperoxide absorbance; Polyunsaturated fatty acid lipoxygenase ALOX12 (Homo sapiens), P18054; Potency, µM (highest dose often 108 µM), for inactives: at the top dose activity change, negative = inhibition, most hits filed as inhibitors; 580,000 compounds, 1.1% hits; also: potency is read from the fitted curve at half-maximal effect
# Target sequence (P18054 whole entry, looked up): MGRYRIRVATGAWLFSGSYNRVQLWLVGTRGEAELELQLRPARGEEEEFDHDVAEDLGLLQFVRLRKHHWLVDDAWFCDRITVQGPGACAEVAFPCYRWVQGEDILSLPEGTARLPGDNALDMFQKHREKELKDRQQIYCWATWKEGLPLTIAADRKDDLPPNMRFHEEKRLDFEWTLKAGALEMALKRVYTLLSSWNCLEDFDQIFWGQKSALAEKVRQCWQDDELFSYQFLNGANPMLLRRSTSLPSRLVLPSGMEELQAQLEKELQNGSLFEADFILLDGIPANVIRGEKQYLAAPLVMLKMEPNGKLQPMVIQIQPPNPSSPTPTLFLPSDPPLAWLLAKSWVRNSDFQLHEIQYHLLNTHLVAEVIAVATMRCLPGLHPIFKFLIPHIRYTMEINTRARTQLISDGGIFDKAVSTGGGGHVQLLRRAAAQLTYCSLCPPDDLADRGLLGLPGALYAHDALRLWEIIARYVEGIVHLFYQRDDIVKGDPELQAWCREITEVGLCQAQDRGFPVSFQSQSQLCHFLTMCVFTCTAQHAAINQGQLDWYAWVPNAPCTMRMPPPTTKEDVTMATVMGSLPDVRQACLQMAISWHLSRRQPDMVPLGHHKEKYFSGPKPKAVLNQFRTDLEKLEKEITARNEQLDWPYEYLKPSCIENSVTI
#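 Purified human 12hLO (150 nM final) in 25 mM Hepes, 0.01% Triton X-100, pH 7.0 was preincubated 15 min at room temperature with compound. Then 40 uM arachidonic acid was added, 30 min. Hydroperoxide was read by Fe-XO absorbance ratio 573/405 nm.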
# An asterisk follows results filed as active; ? = inconclusive; · = not tested or not shown; ! = not active in a repeat; [ ] = remark or other dose. The entries come from a sample that favours hits as a whole. Unless noted, calls follow the shape of the dose curve; as a rule, active = well fitted curve in the direction sought with a large enough effect; inconclusive = small, poorly fitted or top-dose-only effect, or another doubt; inactive = no such curve, though single readings can be large; an effect the other way counts as inactive or inconclusive. Unless noted, % is scaled to controls: 0 for no effect and ±100 for the full control effect.
SMILES,TDP1 cell CPT,HT1080 IDH1KD tx,DT40 TDP1 no CPT,HT1080-NT tox,IL1B secr inh,12-LOX inh
CC(=O)Nc1ccc(S(=O)(=O)Nc2ccc(S(=O)(=O)Nc3nccs3)cc2)cc1,?,15%,-11%,?,2,-10%
CCOc1cc(/C=N/NC(=O)c2ccc(O)cc2)ccc1Oc1nc(Cl)ncc1F,21µM*,-1%,?,-2%,0,?
CCCCCCN1C=CC=C/C1=C/C=C(C#N)C#N,?,-15%,?,-5%,-8,-6%
CCc1ccc(NC(=O)N2CCc3c(nc4cc(-c5ccc(OC)cc5)[nH]n4c3=O)C2)cc1,·,·,·,·,·,5%
COc1cc(/C=C2\SC(=O)N(CC(=O)Nc3cccc(C)c3)C2=O)cc([N+](=O)[O-])c1O,?,?,?,?,-26,?
CCCCN(CC)C(=O)CCn1c(=O)c2cccn2c2cccnc21,?,·,18µM*,·,·,-23%
CCN(CC)C(=O)CSc1nnc(COc2ccc(OC)cc2)n1N,4%,9%,-5%,12%,0,0%
COC(=O)C(NC(=O)OCc1ccccc1)(c1ccc(Br)cc1)C(Nc1ccccc1)c1ccccc1 (configuration not stated),·,·,·,·,·,-32%
O=C(Cc1ccc(N2CCC(NCCc3ccc(C(F)(F)F)cc3)CC2)cc1)NCc1ccccn1,·,·,·,·,·,29%
Cc1ccc(C(=O)OC/C(O)=C(\C#N)c2nc3ccccc3[nH]2)cc1S(=O)(=O)N1CCOCC1,5.8µM*,-11%,7.3µM*,-3%,0,4%
CC1CNC(=S)N(c2ccccc2)C1=O (configuration not stated),2%,15%,-8%,17%,11,2%
Cc1cccc(C)c1C(O)c1ncc(-c2ccc(Cl)cc2)[nH]1 (configuration not stated),-27%,-17%,?,-8%,?,-30%
O=C1COc2ccc(C(=O)CSc3nnc(Cc4cccs4)n3-c3ccc(Cl)cc3)cc2N1,18µM*,?,18µM*,9%[9.24 µM],0,-13%
COC(=O)c1sccc1S(=O)(=O)N(CC(=O)Nc1cc(F)ccc1F)c1ccc(C)c(C)c1,?,·,13µM*,·,·,-11%
O=C(CCCCl)NC(=S)Nc1ccc(N2CCOCC2)cc1,9%,12%,1%,20%,-3,441%
CCOC(=O)C1CCN(CC(O)COc2ccc(C(C)(C)CC)cc2)CC1 (configuration not stated),16µM*,1%,18µM*,8%,?,-15%
CN1c2cccnc2CN(Cc2ccccc2Cl)CC[C@H]1CO,·,·,·,·,·,18%[176 µM]
Cc1ccc(OCc2nnc(SCc3nc4ccccc4[nH]3)n2Cc2ccco2)cc1,15µM*,-26%,18µM*,-26%,-19,0%
CCc1nc2c(OCCc3cccc(OC)c3)cccn2c1N(C)C(=O)c1cccs1,21µM*,?,?,?,-1,21%
CCN(Cc1ccccc1)C(=O)Cn1nc2n(c1=O)CCCCC2,·,·,·,·,·,15%
COc1cccc2cc(-c3csc(Nc4ccccc4Br)n3)c(=O)oc12,·,·,·,·,·,8%
Cc1cccc(N2CCN(CC(O)COc3ccccc3Cl)CC2)c1 (configuration not stated),?,-4%,16µM*,-2%,0,0%
O=C(CSc1nccn1-c1cccc(Cl)c1)NC1CCCC1,-23%,16%,21µM*,10%,-1,105%
C[C@@H](NS(C)(=O)=O)c1onc(-c2ccc(F)cc2)c1C(=O)O,·,·,·,·,·,1%[176 µM]
CC(C)CCNC(=O)CN1C(=O)CSc2ccc(S(=O)(=O)N3CCCCC3)cc21,?,·,?,·,·,-17%
SMILES,TDP1 cell CPT,HT1080 IDH1KD tx,DT40 TDP1 no CPT,HT1080-NT tox,IL1B secr inh,12-LOX inh
C/C(=N\NC(=O)c1csc(C)c1C)c1ccc(Cl)s1,23µM*,4%,23µM*,-1%,-5,15%
OCCC1CN(Cc2cnc(-c3ccc(Cl)cc3)nc2)CCN1C1CCCCC1 (configuration not stated),?,-12%,21µM*,-2%,·,-8%
NCCCC[C@H]1CNC(=S)N1CC1(c2ccccc2)CC1,?,7%,-24%,6%,5,9%
CCOC(=O)[C@H](CCc1ccccc1)N[C@@H](C)C(=O)N1Cc2ccccc2C[C@H]1C(=O)O,?,5%,0.26µM*!,18%,4,?
CCSc1nc(-c2ccccc2)nc2c1Cc1c(CO)cnc(C)c1O2,-9%,·,-2%,·,·,-6%
CCn1ccnc1CN1CCCC(C(=O)c2ccc3cc(OC)ccc3c2)C1 (configuration not stated),2.9µM*,?,4.6µM*,?,-96*,3%
Cc1nc2ccc(NC(=O)c3ccc(S(=O)(=O)N(C)c4ccccc4)cc3)cc2s1,?,?,23µM*,-8%,-62*,0%
O=C(N/N=C/c1ccc2c(c1)OCO2)c1cccc2ccccc12,2.1µM*,?,3.3µM*,?,2,-6%
CCOC(=O)c1c(NC(=O)c2ccccc2Br)sc2c1CCc1ccccc1-2,?,1%,18µM*,4%,6,?
Cc1cc2c(cc1C)N(C(=O)CCl)CCN2C(=O)CCl,0.46µM*,?,0.58µM*,?,-100*,8.9µM*
CCOC(=O)NC(CNC(=O)c1ccc(C)cc1)CC(C)C (configuration not stated),·,·,·,·,·,6%
Cn1c(C(=O)N2CCCC(C(=O)NCc3ccc4c(c3)OCO4)C2)cc2sccc21 (configuration not stated),?,0%,23µM*,16%,3,-6%

# Source: PubChem BioAssay (National Center for Advancing Translational Sciences (NCATS))
